The values below come from PubChem BioAssay (Tox21).

Experiment [1] can be described thus: Caspase-3/7 induction in CHO-K1 cells by small molecules, qHTS cell viability counter screen (AID 1346979). Also: nearly all actives have a fitted effect of over 35% in size. Also: potency is read from the fitted curve at half-maximal effect. As to activity change, negative = cytotoxicity: % is scaled to controls: 0 for no effect and ±100 for the full control effect. The procedure, abridged: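 Seeding: 1,500 CHO-K1 cells/well. Rest: 5hr, 37C. Treatment: compounds in DMSO, 16hr. Read: CellTiter-Fluor, 1hr, fluorescence.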
Background: Quantitative high-throughput screening tests each substance at several concentrations.

Experiment [2] in a line: Caspase-3/7 induction in CHO-K1 cells by small molecules, qHTS assay (AID 1346980). Also: % is scaled to controls: 0 for no effect and ±100 for the full control effect; nearly all actives have a fitted effect of over 15% in size. In outline: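 Wild-type cells were seeded at 1,500 per well and settled 5 hr at 37 C, 5% CO2, then exposed to DMSO-dissolved compounds for 17 hr. Caspase-Glo 3/7 reagent was added, and luminescence was read after 30min at room temperature.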
Experiment [3] is described as follows: Caspase-3/7 induction in HepG2 cells by small molecules, qHTS cell viability counter screen (AID 1346981). Also: series mostly up to about 92 µM; % is scaled to controls: 0 for no effect and ±100 for the full control effect; nearly all actives have a fitted effect of over 30% in size. The procedure, abridged: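 Viability determined by CellTiter-Fluor fluorescence in HepG2 wells also used for the luminescent Caspase-Glo 3/7 read. Compounds were present for 16 hr at 37 C, 5% CO2 before reagent addition.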
The target of experiment [4] is Cytochrome P450 2D6 (Homo sapiens) (UniProt P10635). The experiment can be described thus: Cytochrome P450 Family 2 Subfamily D Member 6 (CYP2D6) small molecule antagonists: luciferase reporter qHTS assay (AID 1671196). Also: nearly all actives have a fitted effect of over 50% in size. Also: potency is read from the fitted curve at half-maximal effect. As to activity change, negative = inhibition: series mostly up to about 120 µM; % is scaled to controls: 0 for no effect and ±100 for the full control effect. In outline:
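Each well received CYP2D6 with its proluciferin substrate and chemical, sat 10 min, then got NADPH regeneration solution for 1 h at room temperature. Luminescence in RLU served as the activity measure.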

The target of experiment [5] is Cytochrome P450 2C19 (Homo sapiens) (UniProt P33261). The experiment can be described thus: Cytochrome P450 Family 2 Subfamily C Member 19 (CYP2C19) small molecule antagonists: luciferase reporter qHTS assay (AID 1671197). Also: nearly all actives have a fitted effect of over 65% in size. Also: potency is read from the fitted curve at half-maximal effect. As to activity change, negative = inhibition: series mostly up to about 120 µM; % is scaled to controls: 0 for no effect and ±100 for the full control effect. In outline:
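Compounds were tested on CYP2C19 activity via proluciferin conversion to luciferin. The 37C, 1 h reaction followed NADPH addition; detection reagent stopped it.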
A general note: A reporter such as luciferase makes a cellular process visible.

The target of experiment [6] is Cytochrome P450 2C9 (Homo sapiens) (UniProt P11712). The experiment can be described thus: Cytochrome P450 Family 2 Subfamily C Member 9 (CYP2C9) small molecule antagonists: luciferase reporter qHTS assay (AID 1671198). Also: nearly all actives have a fitted effect of over 50% in size. Also: potency is read from the fitted curve at half-maximal effect. As to activity change, negative = inhibition: series mostly up to about 120 µM; % is scaled to controls: 0 for no effect and ±100 for the full control effect. In outline:
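CYP2C9 activity was measured with a P450-Glo proluciferin substrate. Enzyme–substrate mix was held with compound for 10 min at room temperature, then NADPH regeneration solution was added for 1 h at 37C. Luciferin product was read as luminescence.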

For experiment [7], the target named is Voltage-gated inwardly rectifying potassium channel KCNH2 (Homo sapiens) (UniProt Q12809). The experiment can be described thus: Human Ether-a-go-go-Related Gene (hERG) channel small molecule antagonists: fluorescence cell-based qHTS assay (AID 1671200).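 Also: hERG-expressing U2OS cells given a thallium stimulus after FluxOR II dye loading; series mostly up to about 77 µM; % is scaled to controls: 0 for no effect and ±100 for the full control effect; nearly all actives have a fitted effect of over 50% in size.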 In outline:
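First, 1000 cells per well are seeded and cultured overnight at 37 C. Next, FluxOR II dye is loaded for 1 h at room temperature, protected from light. After 10 more minutes, stimulus is added and fluorescence is read.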

In experiment [8] the target is Cytochrome P450 3A4 (Homo sapiens) (UniProt P08684). The experiment can be described thus: Cytochrome P450 Family 3 Subfamily A Member 4 (CYP3A4) small molecule antagonists: luciferase reporter qHTS assay (AID 1671201). Also: nearly all actives have a fitted effect of over 50% in size. Also: potency is read from the fitted curve at half-maximal effect. In outline: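 Enzyme and proluciferin substrate are mixed with test chemicals for 10 min, then NADPH regeneration system drives turnover for 1 h at room temperature. A detection reagent halts the reaction; luminescence after 20 min gives relative activity.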
Chain of Cytochrome P450 3A4 (Homo sapiens) (P08684 whole entry, looked up): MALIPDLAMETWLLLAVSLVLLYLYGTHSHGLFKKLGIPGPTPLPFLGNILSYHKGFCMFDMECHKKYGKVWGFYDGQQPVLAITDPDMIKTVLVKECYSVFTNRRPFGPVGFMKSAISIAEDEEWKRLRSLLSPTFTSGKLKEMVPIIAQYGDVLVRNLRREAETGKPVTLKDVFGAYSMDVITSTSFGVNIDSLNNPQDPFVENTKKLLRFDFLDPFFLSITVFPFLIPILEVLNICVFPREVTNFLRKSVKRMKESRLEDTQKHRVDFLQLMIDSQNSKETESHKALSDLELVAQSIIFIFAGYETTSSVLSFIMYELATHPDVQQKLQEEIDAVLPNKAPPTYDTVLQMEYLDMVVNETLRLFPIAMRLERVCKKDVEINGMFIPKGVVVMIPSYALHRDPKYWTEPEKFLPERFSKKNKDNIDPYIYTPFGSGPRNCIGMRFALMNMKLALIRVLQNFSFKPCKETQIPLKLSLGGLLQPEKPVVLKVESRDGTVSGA

For experiment [9], the target named is Cytochrome P450 1A2 (Homo sapiens) (UniProt P05177). The experiment can be described thus: Cytochrome P450 Family 1 Subfamily A Member 2 (CYP1A2) small molecule antagonists: luciferase reporter qHTS assay (AID 1671199). Also: nearly all actives have a fitted effect of over 50% in size. Also: potency is read from the fitted curve at half-maximal effect. The procedure, abridged: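 Enzymatic CYP1A2 assay, human, luminescent: 10 min compound–enzyme–substrate preincubation, 1 h NADPH-dependent turnover, 20 min detection step, room temperature throughout. Reduced light indicates lower CYP1A2 activity.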
Chain of Cytochrome P450 1A2 (Homo sapiens) (P05177 whole entry, looked up): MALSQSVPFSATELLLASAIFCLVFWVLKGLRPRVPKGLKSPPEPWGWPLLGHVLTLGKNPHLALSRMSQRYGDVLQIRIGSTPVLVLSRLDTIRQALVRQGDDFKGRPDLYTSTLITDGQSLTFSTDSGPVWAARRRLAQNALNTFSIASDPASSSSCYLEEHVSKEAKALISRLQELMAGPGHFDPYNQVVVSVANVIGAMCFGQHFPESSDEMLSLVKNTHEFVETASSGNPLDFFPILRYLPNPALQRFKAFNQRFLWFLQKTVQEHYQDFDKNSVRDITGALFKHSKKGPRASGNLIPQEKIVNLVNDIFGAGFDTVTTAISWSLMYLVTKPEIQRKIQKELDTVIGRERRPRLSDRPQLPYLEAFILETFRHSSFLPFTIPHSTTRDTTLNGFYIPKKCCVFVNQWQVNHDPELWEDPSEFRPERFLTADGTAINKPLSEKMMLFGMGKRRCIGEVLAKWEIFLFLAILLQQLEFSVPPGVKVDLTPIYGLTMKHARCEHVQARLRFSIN

The target of experiment [10] is Nuclear receptor subfamily 1 group I member 2 (Homo sapiens) (UniProt O75469). The experiment can be described thus: Human pregnane X receptor (PXR) small molecule agonists, qHTS assay (AID 1346982). Also: nearly all actives have a fitted effect of over 35% in size. Also: potency is read from the fitted curve at half-maximal effect. The procedure, abridged: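 Compound-induced hPXR transactivation of a CYP3A4 luciferase reporter was scored in HepG2 PXR-Luc cells over 24 hr at 37 C, 5% CO2, by luminescence.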
Chain of Nuclear receptor subfamily 1 group I member 2 (Homo sapiens) (O75469 whole entry, looked up): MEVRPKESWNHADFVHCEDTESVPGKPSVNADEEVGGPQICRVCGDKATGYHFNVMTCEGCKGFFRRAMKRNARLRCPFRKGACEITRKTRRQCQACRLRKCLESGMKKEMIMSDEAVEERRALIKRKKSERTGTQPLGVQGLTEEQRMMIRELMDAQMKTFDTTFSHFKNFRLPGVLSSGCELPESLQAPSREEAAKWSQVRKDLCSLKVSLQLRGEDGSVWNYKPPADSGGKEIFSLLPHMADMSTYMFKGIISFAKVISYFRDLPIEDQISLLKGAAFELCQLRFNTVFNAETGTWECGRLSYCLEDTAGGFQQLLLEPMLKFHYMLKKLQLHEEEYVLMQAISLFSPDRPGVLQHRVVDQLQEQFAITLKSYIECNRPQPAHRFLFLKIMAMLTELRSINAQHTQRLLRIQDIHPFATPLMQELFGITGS

For experiment [11] the target is unchanged. The experiment can be described thus: Human pregnane X receptor (PXR) activation by small molecules, qHTS assay (AID 1346985). Also: potency is read from the fitted curve at half-maximal effect; nearly all actives have a fitted effect of over 40% in size. The procedure, abridged:
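DPX-2 cells (HepG2 co-transfected with a PXR response element and a CYP3A4-promoter luciferase construct) were seeded at 2,000 per well, rested 5 hr at 37C, then exposed to DMSO-dissolved compounds for 24 hr. Activation was read as luciferase luminescence.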

Experiment [12] shares this target. The experiment can be described thus: CYP3A4 induction through human pregnane X receptor (PXR) by small molecules, qHTS assay (AID 1346984). Also: potency is read from the fitted curve at half-maximal effect; nearly all actives have a fitted effect of over 40% in size. In outline:
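Readings come from a luciferase reporter: DPX-2 cells, which are HepG2 cotransfected with PXR and a CYP3A4-promoter construct, were exposed to test compounds for 24 h at 37C before One-Glo detection.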

Unmarked numbers belong to inactive results. Inconclusive results are not listed. The source made the active and inactive calls. Calls follow the shape of the dose curve; as a rule, active = well fitted curve in the direction sought with a large enough effect in the repeat runs; inconclusive = weak or mixed curves; inactive = no such curve, though single readings can be large; an effect the other way counts as inactive or inconclusive.

Chain of Cytochrome P450 2C19 (Homo sapiens) (P33261 whole entry, looked up): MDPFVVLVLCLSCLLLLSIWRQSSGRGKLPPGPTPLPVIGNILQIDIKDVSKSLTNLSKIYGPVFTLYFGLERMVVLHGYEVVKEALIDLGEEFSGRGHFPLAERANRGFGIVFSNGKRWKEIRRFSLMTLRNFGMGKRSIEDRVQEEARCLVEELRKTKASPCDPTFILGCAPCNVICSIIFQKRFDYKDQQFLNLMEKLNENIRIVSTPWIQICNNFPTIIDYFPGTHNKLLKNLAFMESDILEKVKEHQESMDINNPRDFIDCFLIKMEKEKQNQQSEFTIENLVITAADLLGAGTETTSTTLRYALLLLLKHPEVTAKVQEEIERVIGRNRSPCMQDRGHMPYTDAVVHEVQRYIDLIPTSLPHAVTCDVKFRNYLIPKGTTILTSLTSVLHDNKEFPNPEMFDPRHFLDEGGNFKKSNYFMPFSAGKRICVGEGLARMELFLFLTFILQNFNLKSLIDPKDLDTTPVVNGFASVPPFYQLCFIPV
Chain of Cytochrome P450 2C9 (Homo sapiens) (P11712 whole entry, looked up): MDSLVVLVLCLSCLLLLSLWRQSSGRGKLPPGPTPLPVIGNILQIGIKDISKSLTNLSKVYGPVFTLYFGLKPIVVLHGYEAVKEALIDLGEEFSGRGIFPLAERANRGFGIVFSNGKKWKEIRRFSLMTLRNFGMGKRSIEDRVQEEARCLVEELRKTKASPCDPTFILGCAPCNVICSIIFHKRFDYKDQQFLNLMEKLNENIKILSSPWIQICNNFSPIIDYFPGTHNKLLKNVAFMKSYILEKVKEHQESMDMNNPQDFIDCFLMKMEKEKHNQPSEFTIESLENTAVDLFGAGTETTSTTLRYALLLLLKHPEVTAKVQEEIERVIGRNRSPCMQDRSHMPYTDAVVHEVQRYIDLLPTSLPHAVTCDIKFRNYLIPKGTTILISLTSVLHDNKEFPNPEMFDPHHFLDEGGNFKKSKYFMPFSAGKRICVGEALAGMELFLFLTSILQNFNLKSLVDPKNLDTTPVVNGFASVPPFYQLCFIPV
Chain of Voltage-gated inwardly rectifying potassium channel KCNH2 (Homo sapiens) (Q12809 whole entry, looked up): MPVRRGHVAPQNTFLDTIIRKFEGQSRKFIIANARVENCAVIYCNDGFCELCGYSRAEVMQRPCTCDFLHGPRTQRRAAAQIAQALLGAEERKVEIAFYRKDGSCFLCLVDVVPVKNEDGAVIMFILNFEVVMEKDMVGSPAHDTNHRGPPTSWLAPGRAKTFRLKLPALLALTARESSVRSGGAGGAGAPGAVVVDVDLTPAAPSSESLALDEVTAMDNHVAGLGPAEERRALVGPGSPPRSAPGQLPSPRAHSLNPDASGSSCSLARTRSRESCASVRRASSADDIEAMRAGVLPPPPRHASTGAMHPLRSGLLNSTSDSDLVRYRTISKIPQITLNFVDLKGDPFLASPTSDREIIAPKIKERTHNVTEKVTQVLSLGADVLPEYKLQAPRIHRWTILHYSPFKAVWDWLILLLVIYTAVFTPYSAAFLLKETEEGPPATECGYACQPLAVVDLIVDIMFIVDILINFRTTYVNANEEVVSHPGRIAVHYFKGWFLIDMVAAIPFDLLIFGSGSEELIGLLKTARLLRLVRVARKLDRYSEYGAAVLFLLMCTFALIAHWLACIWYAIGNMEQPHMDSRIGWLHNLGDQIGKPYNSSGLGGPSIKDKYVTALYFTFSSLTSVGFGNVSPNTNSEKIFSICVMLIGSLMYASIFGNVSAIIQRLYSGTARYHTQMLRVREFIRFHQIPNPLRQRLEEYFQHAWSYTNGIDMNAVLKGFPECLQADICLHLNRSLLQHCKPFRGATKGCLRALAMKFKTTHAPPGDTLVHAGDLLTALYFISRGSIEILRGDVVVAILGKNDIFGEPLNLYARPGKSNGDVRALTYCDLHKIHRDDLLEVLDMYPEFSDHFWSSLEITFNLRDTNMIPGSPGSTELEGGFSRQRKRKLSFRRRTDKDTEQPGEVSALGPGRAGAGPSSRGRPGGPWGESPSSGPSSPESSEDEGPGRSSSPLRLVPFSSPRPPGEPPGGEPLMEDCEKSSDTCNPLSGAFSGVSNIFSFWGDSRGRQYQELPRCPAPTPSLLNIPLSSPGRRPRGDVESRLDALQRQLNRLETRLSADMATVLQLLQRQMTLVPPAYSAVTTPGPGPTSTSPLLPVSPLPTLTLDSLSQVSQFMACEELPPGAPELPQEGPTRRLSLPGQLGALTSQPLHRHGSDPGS
Chain of Cytochrome P450 2D6 (Homo sapiens) (P10635 whole entry, looked up): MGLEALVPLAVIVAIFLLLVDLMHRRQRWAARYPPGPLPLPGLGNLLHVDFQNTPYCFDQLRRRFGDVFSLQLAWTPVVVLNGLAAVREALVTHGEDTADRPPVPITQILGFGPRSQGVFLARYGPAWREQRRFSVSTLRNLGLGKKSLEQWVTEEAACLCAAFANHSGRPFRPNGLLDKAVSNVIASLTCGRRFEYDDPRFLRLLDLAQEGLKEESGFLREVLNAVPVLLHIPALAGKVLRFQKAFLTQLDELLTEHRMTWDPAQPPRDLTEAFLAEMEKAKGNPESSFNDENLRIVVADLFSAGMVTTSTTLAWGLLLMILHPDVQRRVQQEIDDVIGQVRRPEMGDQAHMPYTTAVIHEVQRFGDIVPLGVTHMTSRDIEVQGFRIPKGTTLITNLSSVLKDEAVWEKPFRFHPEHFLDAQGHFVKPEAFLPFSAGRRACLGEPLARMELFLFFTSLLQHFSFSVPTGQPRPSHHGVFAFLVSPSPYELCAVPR

On to `CC(C)=C1CC[C@@H](C)CC1=O`, for which the Potency result in [1], in experiment [2], in [3], in [4], in experiment [5] and in [6] was “inactive” in each case. Also, the Potency result in experiment [7] and in [8] was “inactive” each time.

As to `c1cc2c3c(c1)ccc1cccc(c13)C2`, the Potency result in [1], in [2], in [3] and in [7] was “inactive” throughout. Also, the Potency was 40.8 µM (active) in experiment [5] and 3.63 µM (active) in [9].

Take `Cc1c(C(=O)O)cccc1[N+](=O)[O-]`: the Potency entry in experiment [1], in experiment [2], in experiment [3], in [4], in experiment [5] and in experiment [6] was “inactive” throughout. Moreover, the Potency result in experiment [9], in [7] and in experiment [8] was “inactive” each time.

As to `COc1ccccc1OCCNCC(O)COc1cccc2[nH]c3ccccc3c12` (stereo unspecified), the Potency is 29.8 µM (active) in experiment [1]; 8.41 µM (active) in experiment [10]; 22.4 µM (active) in experiment [11]; 1.55 µM (active) in experiment [4]; 5.49 µM (active) in experiment [5]; 8.12 µM (active) in experiment [9]. For the same compound, in experiment [2], the Potency result was “inactive”.

Regarding `O=C(c1ccccc1)c1cc(Cl)ccc1O`, the Potency entry in experiment [1], in experiment [2], in experiment [3] and in experiment [8] was “inactive” throughout. Also, the Potency in experiment [4] was 37.9 µM (active); in experiment [5], 1.9 µM (active); in experiment [6], 33.8 µM (active); in [9] it was 12 µM (active).

In the case of `COC(=O)[C@]1(C)CCC[C@@]2(C)[C@H]1CC=C1C=C(C(C)C)CC[C@@H]12`, the Potency entry in experiment [1], in experiment [2], in [3] and in experiment [7] was “inactive” each time. The Potency in experiment [5] was 28.3 µM (active); in experiment [6], 31.7 µM (active); in experiment [8] it was 35.6 µM (active).

On to `CCCCCCCC(OC)OC`, for which the Potency result in experiment [1], in experiment [2], in [3], in experiment [4], in experiment [5] and in experiment [6] was “inactive” each time. Further, the Potency result in [9], in [7] and in experiment [8] was “inactive” in each case.

`COc1ccc(C#N)cc1`: the Potency result in [1], in [2], in experiment [3], in experiment [4], in experiment [5] and in [6] was “inactive” in each case. Further, the Potency entry in experiment [7] and in [8] was “inactive” each time.

As to `CCCCCCCCCCCCCCCC`, the Potency result in [1], in experiment [2], in [10], in [4], in [5] and in experiment [9] was “inactive” each time. Moreover, the Potency result in experiment [7] and in experiment [8] was “inactive” each time. In addition, the Potency in experiment [6] is 39.9 µM (active).

`O=C=NCc1cccc(CN=C=O)c1`: the activity change, negative = cytotoxicity is 0.691% [at 19 µM] in [1] and 9.74% [at 19 µM] in [3]. Also, the caspase-3/7 activation in experiment [2] is -0.138% [at 19 µM]. Moreover, the results for the activity change, negative = inhibition in experiment [4], in [9] and in experiment [7] were -24.5% [at 23.6 µM], -18.9% [at 23.6 µM] and 0.993% [at 15.8 µM], respectively. Further, the Potency is 6.74 µM (active) in experiment [6] and 4.25 µM (active) in [8].

Turning to `CN(C)CCN1CCOCC1`, the Potency result in [1], in [2], in experiment [3], in experiment [5], in experiment [6] and in experiment [9] was “inactive” in each case. Also, in [7], the Potency entry was “inactive”.

With `CO[Si](CCCNCCNCCN)(OC)OC`, the Potency result in experiment [1], in [2], in [10], in experiment [4], in experiment [5] and in [6] was “inactive” in each case. Moreover, the Potency result in experiment [9] and in experiment [7] was “inactive” in each case.

For the compound `Oc1c(Br)cc(Br)c2cccnc12`, the Potency in [1] was 23.7 µM (active); in experiment [10], 29.8 µM (active); in [12], 1 µM (active). Also, the Potency entry in experiment [2], in experiment [4], in [5], in experiment [7] and in experiment [8] was “inactive” each time.

As to `COc1cccc(O)c1`, the Potency result in experiment [1], in [2], in experiment [3], in experiment [4], in experiment [5] and in [6] was “inactive” each time. Moreover, the Potency entry in experiment [7] and in experiment [8] was “inactive” throughout.

On to `CNC(=S)NN`, for which the Potency in experiment [1] was 19.3 µM (active); in [6], 39.9 µM (active); in [9] it was 39.9 µM (active). Also, the Potency entry in experiment [2], in experiment [3], in experiment [7] and in experiment [8] was “inactive” in each case.

With `CCC1(c2cnc[nH]2)Cc2ccccc2C1`, the Potency entry in experiment [1], in [2], in experiment [10] and in experiment [7] was “inactive” in each case. In addition, the Potency in [4] was 0.977 µM (active); in [5], 0.977 µM (active); in [6], 1.55 µM (active); in experiment [9], 8.12 µM (active).

In the case of `Cc1cccc(C)n1`, the Potency result in experiment [1], in experiment [2], in experiment [10], in experiment [4], in experiment [5] and in [6] was “inactive” each time. Further, the Potency result in experiment [7] and in experiment [8] was “inactive” throughout. Also, the Potency in experiment [9] is 39.9 µM (active).

Take `Cc1ccc(-n2[nH]c(C)c(N=Nc3cccc(-c4cccc(C(=O)O)c4)c3O)c2=O)cc1C`: the Potency in [1] is 26.6 µM (active). Moreover, the Potency entry in experiment [2], in experiment [10], in experiment [5], in experiment [9], in [7] and in experiment [8] was “inactive” in each case.
